Of roughly 7,900 targets only a part is listed; those with a hit were picked by preference. About 0.6% of all pairs of compound and target were hits.
Experiments:
Assay in all cases: log2 fold change, soluble protein after heating vs DMSO (PISA); higher = thermal stabilisation; K562 cells, 10 uM, 30 min; active = over 0.2 and 3.5 SD of the protein, either way, in both replicates (recomputed)
[1] = compound: C1=CC=C(C=C1)[C@H](COC2=CC3=C(C=C2)NC(=O)N3)NC(=O)C4=CC=CN(C4=O)CC5=CC(=C(C=C5)F)F
How it was run: (§1)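 Aliquots of K562 cells (2×10^6 cells/mL) treated with 10 μM compound for 30 min were heated for 3 min over 48°C-58°C. After pooling and extraction in PBS with 0.5% NP-40 at 4°C, soluble protein from a 21,000xg, 90 min spin was quantified by TMTpro 16plex LC-MS/MS with channel sums equalised. Thermal stability is expressed against control samples, from duplicates, as a log2 fold change.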

[2] = compound: CC1=C(SC2=C1C(=N[C@H](C3=NN=C(N32)C)CC(=O)N)C4=CC=C(C=C4)Cl)C
How it was run: as §1

[3] = compound: CC1=C2C(=CC=C1)N=C(N(C2=O)C3=CC=CC=C3C)CN4C=NC5=C(N=CN=C54)N
How it was run: as §1

[4] = compound: Cc1sc2c(c1C)C(c1ccc(Cl)cc1)=N[C@@H](CC(=O)OC(C)(C)C)c1nnc(C)n1-2
How it was run: as §1

[5] = compound: c1ccc([C@@H]2C[C@H]2NC2CCNCC2)cc1
How it was run: as §1

Measured: log2 fold change

RAPGEF4 (UniProt Q8WZA2)
inactive: [1] -0.038 | [2] 0.152 | [3] 0.268 | [4] -0.028 | [5] -0.176

RPS25 (UniProt P62851)
inactive: [1] 0.046 | [2] -0.166 | [3] -0.139 | [4] 0.09 | [5] 0.002

RBM25 (UniProt P49756)
inactive: [1] -0.025 | [2] 0 | [3] 0.005 | [4] 0.051 | [5] 0.112

RABGGTA (UniProt Q92696)
inactive: [1] -0.105 | [2] 0.084 | [3] 0.035 | [4] 0.014 | [5] -0.024

RHEB (UniProt Q15382)
inactive: [1] 0.008 | [2] 0.04 | [3] 0.055 | [4] -0.048 | [5] -0.001

RNF14 (UniProt Q9UBS8)
inactive: [1] -0.031 | [2] -0.005 | [3] -0.048 | [4] -0.013 | [5] 0.03

RBM12 (UniProt Q9NTZ6)
inactive: [1] -0.039 | [2] 0.023 | [3] 0.077 | [4] -0.064 | [5] -0.006

SAFB2 (UniProt K7EQU4)
inactive: [1] -0.338

RAVER1 (UniProt E9PAU2)
inactive: [1] -0.138 | [2] -0.204 | [3] 0.283 | [4] -0.19 | [5] 0.053

RAP2C (UniProt Q9Y3L5)
Chain of UniProt Q9Y3L5 (Q9Y3L5 whole entry, looked up): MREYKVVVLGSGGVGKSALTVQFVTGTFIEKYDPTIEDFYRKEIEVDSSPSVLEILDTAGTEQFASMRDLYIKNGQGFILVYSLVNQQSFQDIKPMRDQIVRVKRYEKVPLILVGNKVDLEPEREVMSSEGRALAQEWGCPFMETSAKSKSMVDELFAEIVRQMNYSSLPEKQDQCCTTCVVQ
inactive: [1] 0 | [2] 0.055 | [3] -0.012 | [4] 0.038 | [5] -0.011

RSL1D1 (UniProt O76021)
inactive: [1] 0.18 | [2] -0.349 | [3] -0.241 | [4] 0.178 | [5] 0.031

RPS16 (UniProt P62249)
inactive: [1] 0.049 | [2] -0.149 | [3] -0.192 | [4] 0.043 | [5] -0.003

SCO2 (UniProt O43819)
inactive: [1] -0.03 | [2] -0.108 | [3] -0.041 | [4] -0.098 | [5] 0.023

RHOA (UniProt P61586)
Chain of UniProt P61586 (P61586 whole entry, looked up): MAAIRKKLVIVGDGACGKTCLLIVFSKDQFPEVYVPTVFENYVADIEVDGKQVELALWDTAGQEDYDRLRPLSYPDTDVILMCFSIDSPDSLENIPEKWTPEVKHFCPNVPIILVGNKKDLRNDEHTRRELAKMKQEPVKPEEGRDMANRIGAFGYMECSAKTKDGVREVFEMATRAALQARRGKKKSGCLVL
inactive: [1] 0.01 | [2] -0.058 | [3] -0.095 | [4] -0.041 | [5] 0.021

RBM27 (UniProt Q9P2N5)
Chain of UniProt Q9P2N5 (Q9P2N5 whole entry, looked up): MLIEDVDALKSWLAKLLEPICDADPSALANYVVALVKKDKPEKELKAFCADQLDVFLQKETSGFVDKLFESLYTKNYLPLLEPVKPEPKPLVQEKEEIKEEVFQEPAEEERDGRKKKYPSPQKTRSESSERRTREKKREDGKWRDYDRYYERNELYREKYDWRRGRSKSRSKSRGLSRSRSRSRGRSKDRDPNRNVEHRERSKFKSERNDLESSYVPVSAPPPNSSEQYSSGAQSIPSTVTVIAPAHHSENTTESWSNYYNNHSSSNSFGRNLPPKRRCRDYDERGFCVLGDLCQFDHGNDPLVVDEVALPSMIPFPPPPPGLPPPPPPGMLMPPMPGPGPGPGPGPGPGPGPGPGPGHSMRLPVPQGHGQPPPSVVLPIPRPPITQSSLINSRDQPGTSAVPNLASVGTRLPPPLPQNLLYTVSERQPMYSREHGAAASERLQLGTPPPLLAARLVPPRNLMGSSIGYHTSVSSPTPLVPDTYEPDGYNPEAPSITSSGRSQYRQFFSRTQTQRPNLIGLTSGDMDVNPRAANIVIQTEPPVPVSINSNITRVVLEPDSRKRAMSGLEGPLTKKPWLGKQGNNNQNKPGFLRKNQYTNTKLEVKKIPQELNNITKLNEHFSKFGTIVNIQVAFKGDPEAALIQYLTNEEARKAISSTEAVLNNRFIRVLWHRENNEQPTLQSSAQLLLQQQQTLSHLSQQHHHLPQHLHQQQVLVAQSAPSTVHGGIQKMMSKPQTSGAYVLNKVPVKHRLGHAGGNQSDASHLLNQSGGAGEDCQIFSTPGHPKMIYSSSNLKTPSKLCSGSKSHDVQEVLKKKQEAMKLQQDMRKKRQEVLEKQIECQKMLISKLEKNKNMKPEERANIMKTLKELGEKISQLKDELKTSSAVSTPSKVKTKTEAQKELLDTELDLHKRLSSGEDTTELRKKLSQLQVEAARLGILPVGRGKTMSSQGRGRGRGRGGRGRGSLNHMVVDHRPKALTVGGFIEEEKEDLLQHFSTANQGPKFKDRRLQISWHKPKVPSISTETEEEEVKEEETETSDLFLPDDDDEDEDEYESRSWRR
inactive: [1] -0.015 | [2] 0.005 | [3] 0.049 | [4] 0.029 | [5] -0.01

SEC16A isoform 5 (UniProt O15027)
inactive: [1] 0.014 | [2] 0.012 | [3] 0.154 | [4] 0.011 | [5] -0.006

REEP4 (UniProt Q9H6H4)
Chain of UniProt Q9H6H4 (Q9H6H4 whole entry, looked up): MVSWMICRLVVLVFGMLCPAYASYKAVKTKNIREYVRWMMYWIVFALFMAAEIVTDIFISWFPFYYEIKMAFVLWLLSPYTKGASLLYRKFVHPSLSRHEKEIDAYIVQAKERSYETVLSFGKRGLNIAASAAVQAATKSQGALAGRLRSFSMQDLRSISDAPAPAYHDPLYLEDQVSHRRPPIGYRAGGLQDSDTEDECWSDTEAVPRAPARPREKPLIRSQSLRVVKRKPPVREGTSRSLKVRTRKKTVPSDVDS
inactive: [1] -0.004 | [2] -0.034 | [3] -0.023 | [4] 0.081 | [5] 0.003

SCAMP2 (UniProt H3BUB6)
inactive: [1] 0.03 | [2] -0.017 | [3] 0.308 | [4] 0.15 | [5] 0.135

RAB9A (UniProt P51151)
inactive: [1] 0.024 | [2] 0.088 | [3] 0.065 | [4] -0.04 | [5] 0.001

SESN2 (UniProt P58004)
inactive: [1] -0.03 | [2] -0.031 | [3] 0.067 | [4] 0.066 | [5] -0.028

RTN4IP1 (UniProt Q8WWV3)
active: [3] 0.999
inactive: [1] 0 | [2] 0.07 | [4] -0.051 | [5] -0.108

ROCK2 (UniProt O75116)
inactive: [1] -0.026 | [2] 0.003 | [3] 0.085 | [4] 0.024 | [5] -0.01

SCAF8 isoform 2 (UniProt Q9UPN6)
inactive: [1] -0.072 | [2] 0.099 | [3] 0.254 | [4] -0.016 | [5] 0.012

SGPL1 (UniProt O95470)
inactive: [1] 0.041 | [2] -0.014 | [3] 0.005 | [4] 0.049 | [5] -0.004

RBM17 (UniProt Q96I25)
Chain of UniProt Q96I25 (Q96I25 whole entry, looked up): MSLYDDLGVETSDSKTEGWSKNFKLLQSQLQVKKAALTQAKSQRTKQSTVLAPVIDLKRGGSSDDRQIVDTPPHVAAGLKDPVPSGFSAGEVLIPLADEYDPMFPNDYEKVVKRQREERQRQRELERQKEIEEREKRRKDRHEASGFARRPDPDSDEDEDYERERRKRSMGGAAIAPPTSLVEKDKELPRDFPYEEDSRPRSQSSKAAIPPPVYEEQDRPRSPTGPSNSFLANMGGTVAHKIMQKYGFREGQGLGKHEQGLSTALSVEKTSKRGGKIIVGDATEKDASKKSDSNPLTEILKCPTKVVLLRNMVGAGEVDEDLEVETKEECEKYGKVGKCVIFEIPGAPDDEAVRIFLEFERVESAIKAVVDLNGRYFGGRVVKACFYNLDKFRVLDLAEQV
inactive: [1] -0.038 | [2] 0.017 | [3] 0.049 | [4] 0.003 | [5] -0.013

RALA (UniProt P11233)
inactive: [1] 0.021 | [2] 0.046 | [3] 0.027 | [4] -0.016 | [5] 0.069

SLC19A1 (UniProt P41440)
inactive: [1] -0.025 | [2] 0.065 | [3] 0.045 | [4] -0.013 | [5] 0.017

RPAIN isoform 8 (UniProt Q86UA6)
inactive: [1] 0.026 | [2] 0.057 | [3] 0.046 | [4] -0.038 | [5] 0.006

RAB8B (UniProt Q92930)
inactive: [1] 0.004 | [2] -0.006 | [3] -0.222 | [4] 0.033 | [5] -0.062

RPTOR (UniProt Q8N122)
inactive: [1] -0.022 | [2] -0.015 | [3] 0.095 | [4] -0.02 | [5] 0.032

RAD51 (UniProt Q06609)
inactive: [1] -0.006 | [2] 0.142 | [3] -0.037 | [4] 0 | [5] -0.053

RPS19 (UniProt P39019)
inactive: [1] 0.108 | [2] -0.158 | [3] -0.197 | [4] 0.107 | [5] -0.002

RETSAT (UniProt Q6NUM9)
inactive: [1] 0.028 | [2] 0.114 | [3] 0.119 | [4] -0.15 | [5] 0.042

SETD3 (UniProt Q86TU7)
inactive: [1] -0.017 | [2] 0.018 | [3] 0.061 | [4] 0.021 | [5] -0.005

RCN3 (UniProt Q96D15)
inactive: [1] 0.016 | [2] 0.032 | [3] -0.061 | [4] -0.01 | [5] 0.023

RNPS1 (UniProt Q15287)
Chain of UniProt Q15287 (Q15287 whole entry, looked up): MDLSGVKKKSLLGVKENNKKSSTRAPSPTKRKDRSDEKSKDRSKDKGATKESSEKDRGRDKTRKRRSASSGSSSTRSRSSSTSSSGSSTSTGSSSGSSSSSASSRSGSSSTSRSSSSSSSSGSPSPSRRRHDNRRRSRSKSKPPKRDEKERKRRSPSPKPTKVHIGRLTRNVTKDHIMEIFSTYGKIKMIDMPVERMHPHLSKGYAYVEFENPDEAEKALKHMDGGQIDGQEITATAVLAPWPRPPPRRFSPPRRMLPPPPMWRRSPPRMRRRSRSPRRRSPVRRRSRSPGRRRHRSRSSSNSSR
inactive: [1] -0.019 | [2] 0.001 | [3] 0.032 | [4] 0.119 | [5] 0.061

RPS6KA3 (UniProt P51812)
inactive: [1] -0.044 | [2] 0.05 | [3] 0.036 | [4] -0.034 | [5] -0.006

RAC3 (UniProt P60763)
inactive: [1] -0.006 | [2] 0.028 | [3] 0.029 | [4] -0.025 | [5] -0.147

SEC23A (UniProt Q15436)
Chain of UniProt Q15436 (Q15436 whole entry, looked up): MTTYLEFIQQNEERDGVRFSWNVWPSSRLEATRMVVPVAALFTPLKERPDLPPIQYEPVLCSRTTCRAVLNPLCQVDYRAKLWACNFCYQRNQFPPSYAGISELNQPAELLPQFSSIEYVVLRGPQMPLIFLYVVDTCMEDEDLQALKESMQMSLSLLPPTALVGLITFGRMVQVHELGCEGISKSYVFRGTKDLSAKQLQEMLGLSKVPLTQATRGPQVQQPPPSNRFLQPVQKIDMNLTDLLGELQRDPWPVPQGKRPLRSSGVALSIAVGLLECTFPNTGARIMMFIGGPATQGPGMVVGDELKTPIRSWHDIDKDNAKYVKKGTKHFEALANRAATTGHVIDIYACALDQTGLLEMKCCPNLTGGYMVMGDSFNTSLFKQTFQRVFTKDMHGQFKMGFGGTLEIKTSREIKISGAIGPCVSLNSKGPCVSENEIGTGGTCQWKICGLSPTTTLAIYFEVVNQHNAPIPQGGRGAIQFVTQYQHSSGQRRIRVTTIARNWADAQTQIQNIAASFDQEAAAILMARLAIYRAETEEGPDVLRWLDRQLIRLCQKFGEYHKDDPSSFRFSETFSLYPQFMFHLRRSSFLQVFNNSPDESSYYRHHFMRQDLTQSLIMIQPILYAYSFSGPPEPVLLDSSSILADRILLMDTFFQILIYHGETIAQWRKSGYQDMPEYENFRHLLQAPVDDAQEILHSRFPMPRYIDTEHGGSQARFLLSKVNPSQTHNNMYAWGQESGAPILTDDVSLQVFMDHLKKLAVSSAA
inactive: [1] 0.006 | [2] 0.052 | [3] 0.078 | [4] 0.027 | [5] 0.075

RFC3 (UniProt P40938)
inactive: [1] -0.005 | [2] 0.028 | [3] 0.029 | [4] -0.019 | [5] -0.074

RPS4X (UniProt P62701)
inactive: [1] 0.105 | [2] -0.255 | [3] -0.232 | [4] 0.148 | [5] 0.001

SACM1L (UniProt Q9NTJ5)
inactive: [1] 0 | [2] 0.048 | [3] 0.064 | [4] -0.044 | [5] 0.006

RELA (UniProt Q04206)
inactive: [1] -0.013 | [2] 0.056 | [3] 0.03 | [4] 0.031 | [5] 0.008

RRS1 (UniProt Q15050)
inactive: [1] 0.168 | [2] -0.368 | [3] -0.187 | [4] 0.246 | [5] -0.006

SKP1 (UniProt P63208)
Chain of UniProt P63208 (P63208 whole entry, looked up): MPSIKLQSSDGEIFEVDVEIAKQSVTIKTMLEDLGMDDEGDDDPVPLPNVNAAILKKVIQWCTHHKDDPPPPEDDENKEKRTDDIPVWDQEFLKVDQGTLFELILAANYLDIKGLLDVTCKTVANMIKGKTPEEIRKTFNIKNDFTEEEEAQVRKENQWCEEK
inactive: [1] -0.035 | [2] -0.008 | [3] 0 | [4] -0.036 | [5] -0.017

RNPEP (UniProt Q9H4A4)
Chain of UniProt Q9H4A4 (Q9H4A4 whole entry, looked up): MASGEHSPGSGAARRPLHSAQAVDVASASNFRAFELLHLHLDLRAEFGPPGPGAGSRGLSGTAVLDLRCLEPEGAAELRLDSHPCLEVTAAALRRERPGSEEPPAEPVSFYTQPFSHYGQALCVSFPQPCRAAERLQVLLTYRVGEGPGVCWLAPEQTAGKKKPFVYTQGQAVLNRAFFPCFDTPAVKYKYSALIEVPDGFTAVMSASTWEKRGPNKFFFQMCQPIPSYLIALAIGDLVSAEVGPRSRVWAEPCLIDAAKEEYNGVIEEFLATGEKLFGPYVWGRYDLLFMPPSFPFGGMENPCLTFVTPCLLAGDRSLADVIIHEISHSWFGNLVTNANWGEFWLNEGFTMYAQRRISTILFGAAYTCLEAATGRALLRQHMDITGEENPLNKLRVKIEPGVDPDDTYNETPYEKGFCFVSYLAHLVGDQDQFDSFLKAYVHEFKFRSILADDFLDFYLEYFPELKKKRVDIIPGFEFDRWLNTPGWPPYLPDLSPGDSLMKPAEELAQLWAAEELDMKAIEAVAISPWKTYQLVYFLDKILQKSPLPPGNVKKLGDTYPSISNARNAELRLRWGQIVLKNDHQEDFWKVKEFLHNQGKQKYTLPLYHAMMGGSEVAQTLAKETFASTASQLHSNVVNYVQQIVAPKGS
inactive: [1] -0.043 | [2] 0.05 | [3] 0.047 | [4] -0.015 | [5] -0.021

SETMAR (UniProt Q53H47)
inactive: [1] 0.001 | [2] 0.096 | [3] 0.033 | [4] -0.031 | [5] -0.02

RBM26 isoform 2 (UniProt Q5T8P6)
Chain of UniProt Q5T8P6 (Q5T8P6 whole entry, looked up): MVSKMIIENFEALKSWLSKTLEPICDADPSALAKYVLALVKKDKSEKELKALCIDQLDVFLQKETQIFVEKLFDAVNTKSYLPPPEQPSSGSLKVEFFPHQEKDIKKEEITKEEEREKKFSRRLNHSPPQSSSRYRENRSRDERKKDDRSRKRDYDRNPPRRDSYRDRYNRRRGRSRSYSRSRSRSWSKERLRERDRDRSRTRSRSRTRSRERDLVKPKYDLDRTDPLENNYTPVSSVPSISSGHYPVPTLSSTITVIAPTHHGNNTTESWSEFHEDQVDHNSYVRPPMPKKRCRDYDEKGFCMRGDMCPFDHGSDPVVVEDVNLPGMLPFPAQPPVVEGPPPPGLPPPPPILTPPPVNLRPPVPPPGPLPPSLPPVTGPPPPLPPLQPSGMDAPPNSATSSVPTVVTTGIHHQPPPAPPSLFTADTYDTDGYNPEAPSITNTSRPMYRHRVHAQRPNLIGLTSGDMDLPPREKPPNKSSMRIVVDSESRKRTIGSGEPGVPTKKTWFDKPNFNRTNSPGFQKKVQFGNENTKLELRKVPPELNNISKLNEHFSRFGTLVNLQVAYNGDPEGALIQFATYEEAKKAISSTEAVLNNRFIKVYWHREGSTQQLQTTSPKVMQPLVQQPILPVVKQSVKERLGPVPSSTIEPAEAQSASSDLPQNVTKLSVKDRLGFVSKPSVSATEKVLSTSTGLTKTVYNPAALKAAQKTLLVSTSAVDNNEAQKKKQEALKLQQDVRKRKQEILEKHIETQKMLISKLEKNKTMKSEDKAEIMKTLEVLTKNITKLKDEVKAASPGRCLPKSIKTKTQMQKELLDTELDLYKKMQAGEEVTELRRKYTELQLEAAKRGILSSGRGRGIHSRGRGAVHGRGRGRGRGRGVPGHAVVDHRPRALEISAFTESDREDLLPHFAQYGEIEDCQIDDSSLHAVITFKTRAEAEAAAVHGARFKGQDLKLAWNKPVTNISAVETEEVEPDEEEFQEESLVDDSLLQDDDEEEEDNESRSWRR
inactive: [1] -0.068 | [2] 0.016 | [3] 0.144 | [4] -0.011 | [5] 0.012

RPA3 (UniProt P35244)
inactive: [1] 0.008 | [2] 0.09 | [3] -0.055 | [4] -0.146 | [5] -0.03

RPL38 (UniProt P63173)
inactive: [1] 0.012 | [2] -0.03 | [3] -0.046 | [4] 0.053 | [5] 0.013

RPS20 isoform 2 (UniProt P60866)
inactive: [1] -0.002 | [2] -0.114 | [3] -0.051 | [4] 0.059 | [5] 0

RPS2 (UniProt P15880)
inactive: [1] 0.123 | [2] -0.222 | [3] -0.222 | [4] 0.113 | [5] 0

SASH1 (UniProt O94885)
inactive: [1] -0.044 | [2] 0.092 | [3] 0.037 | [4] -0.045 | [5] -0.161

RANBP2 (UniProt P49792)
inactive: [1] -0.094 | [2] 0 | [3] 0.114 | [4] -0.085 | [5] -0.089

Source: the supplement of paper PMC10849652
